Source: PubChem BioAssay AID1159580 (chemical genetic matrix, 2015)
Hit rate of the full screen: of about 5,500 compounds, about 2,000 (36%) were called active. About 18% were inconclusive and are not listed. No stated cut-off is given here; in the data, active means normalized growth mostly below about 0.91 (no sharp cut-off); inconclusive means no clear call, values can overlap the other calls; inactive means mostly above about 0.92. The list shows a part of the results.

Assay: chemical genetic growth profiling, strain panel (AID 1159580);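 further: tested at 20 µM; growth read once vehicle control cultures reached saturation at 30 °C; 1 = growth at the plate median or of vehicle wells; lower values mean less growth of the strain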
Conditions: S. cerevisiae deletion strains, growth OD

Measured: normalized growth

CC(C)Oc1ccc2c(=O)cc(-c3ccccc3)oc2c1
active: locus YAL013W, strain DEP1, active compounds read low 0.892 | locus YBR021W, strain FUR4, active compounds read low 0.844 | locus YCL029C, strain bik1, active compounds read low 0.88 | locus YCL061C, strain MRC1, active compounds read low 0.918 | locus YDL185W, strain tfp1, active compounds read low 0.423 | locus YDL192W, strain arf1, active compounds read low 0.884 | locus YDR101C, strain arx1, active compounds read low 0.906 | locus YDR137W, strain rgp1, active compounds read low 0.834 | locus YDR318W, strain mcm21, active compounds read low 0.885 | locus YDR388W, active compounds read low 0.876 | locus YDR392W, strain spt3, active compounds read low 0.358 | locus YDR502C, strain sam2, active compounds read low 0.904 | locus YEL003W, strain gim4, active compounds read low 0.887 | locus YEL061C, strain CIN8, active compounds read low 0.923 | locus YER110C, active compounds read low 0.886 | locus YER155C, strain BEM2 (second series), active compounds read low 0.679 | locus YER155C, strain BEM2, active compounds read low 0.85 | locus YGL078C, strain dbp3, active compounds read low 0.815 | locus YGL086W, strain mad1, active compounds read low 0.91 | locus YGL227W, strain vid30, active compounds read low 0.905 | locus YHR079C, strain IRE1 (second series), active compounds read low 0.888 | locus YHR094C, strain hxt1, active compounds read low 0.879 | locus YHR129C, strain ARP1, active compounds read low 0.916 | locus YHR142W, strain chs7, active compounds read low 0.735 | locus YHR200W, strain rpn10, active compounds read low 0.869 | locus YIL125W, strain kgd1, active compounds read low 0.715 | locus YIR030C, strain dcg1, active compounds read low 0.878 | locus YJL129C, strain trk1, active compounds read low 0.815 | locus YJL134W, strain LCB3, active compounds read low 0.909 | locus YJL166W, strain qcr8, active compounds read low 0.893 | locus YJL168C, strain set2, active compounds read low 0.872 | locus YKL009W, strain mrt4, active compounds read low 0.452 | locus YKL068W, active compounds read low 0.797 | locus YKL085W, strain MDH1 (second series), active compounds read low 0.667 | locus YKL085W, strain MDH1, active compounds read low 0.667 | locus YKR001C, strain vps1, active compounds read low 0.83 | locus YLR102C, strain apc9, active compounds read low 0.881 | locus YLR221C, strain rsa3, active compounds read low 0.895 | locus YLR262C, strain YPT6 (second series), active compounds read low 0.821 | locus YLR320W, strain mms22, active compounds read low 0.785 | locus YLR330W, strain CHS5, active compounds read low 0.896 | locus YLR371W, strain rom2, active compounds read low 0.898 | locus YLR418C, strain cdc73, active compounds read low 0.814 | locus YML016C, strain PPZ1, active compounds read low 0.91 | locus YML124C, strain tub3, active compounds read low 0.867 | locus YMR078C, strain ctf18, active compounds read low 0.839 | locus YMR205C, strain PFK2, active compounds read low 0.844 | locus YMR223W, strain ubp8, active compounds read low 0.9 | locus YNL071W, strain lat1, active compounds read low 0.734 | locus YNL250W, strain rad50, active compounds read low 0.767 | locus YNL271C, strain bni1, active compounds read low 0.794 | locus YNL298W, strain CLA4, active compounds read low 0.538 | locus YNL307C, strain MCK1, active compounds read low 0.848 | locus YNR052C, strain pop2, active compounds read low 0.908 | locus YOL147C, strain pex11, active compounds read low 0.872 | locus YOR069W, strain VPS5, active compounds read low 0.925 | locus YOR144C, strain elg1, active compounds read low 0.874 | locus YOR270C, strain vph1, active compounds read low 0.731 | locus YOR290C, strain snf2, active compounds read low 0.797 | locus YOR316C, strain cot1, active compounds read low 0.875 | locus YPL051W, strain arl3, active compounds read low 0.897 | locus YPR119W, strain clb2, active compounds read low 0.856 | locus YPR141C, strain kar3, active compounds read low 0.802 | locus YPR163C, strain tif3, active compounds read low 0.906 | locus YPR167C, strain met16, active compounds read low 0.873
inactive: locus YAL021C, strain ccr4, active compounds read low 0.956 | locus YAL026C, strain drs2, active compounds read low 0.934 | locus YAL030W, strain snc1, active compounds read low 0.955 | locus YBL061C, strain skt5, active compounds read low 0.929 | locus YBR009C, strain hhf1, active compounds read low 0.952 | locus YBR023C, strain chs3, active compounds read low 0.944 | locus YBR171W, strain sec66, active compounds read low 0.912 | locus YBR229C, strain ROT2, active compounds read low 0.915 | locus YBR231C, strain swc5, active compounds read low 0.937 | locus YBR279W, strain paf1, active compounds read low 0.963 | locus YCL011C, strain gbp2, active compounds read low 0.923 | locus YCL016C, strain dcc1, active compounds read low 0.94 | locus YCL069W, strain vba3, active compounds read low 0.95 | locus YCR088W, strain abp1, active compounds read low 0.933 | locus YDL005C, strain med2, active compounds read low 0.96 | locus YDL035C, strain GPR1, active compounds read low 0.984 | locus YDL040C, strain nat1, active compounds read low 0.953 | locus YDL074C, strain BRE1, active compounds read low 0.871 | locus YDL101C, strain DUN1, active compounds read low 0.938 | locus YDR001C, strain nth1, active compounds read low 0.943 | locus YDR069C, strain doa4, active compounds read low 0.972 | locus YDR150W, strain NUM1, active compounds read low 0.937 | locus YDR159W, strain sac3, active compounds read low 0.919 | locus YDR162C, strain NBP2, active compounds read low 0.953 | locus YDR195W, strain ref2 1.03 | locus YDR297W, strain sur2, active compounds read low 0.95 | locus YDR334W, strain swr1, active compounds read low 0.953 | locus YDR335W, strain msn5, active compounds read low 0.962 | locus YEL037C, strain rad23, active compounds read low 0.953 | locus YEL061C, strain CIN8 (second series), active compounds read low 0.916 | locus YER015W, strain faa2, active compounds read low 0.962 | locus YER016W, strain bim1, active compounds read low 0.956 | locus YER111C, strain swi4, active compounds read low 0.959 | locus YER167W, strain BCK2, active compounds read low 0.925 | locus YFR010W, strain ubp6, active compounds read low 0.936 | locus YGL167C, strain pmr1, active compounds read low 0.946 | locus YGL173C, strain kem1, active compounds read low 0.943 | locus YGL240W, strain doc1, active compounds read low 0.901 | locus YGL248W, strain PDE1, active compounds read low 0.912 | locus YGL253W, strain hxk2, active compounds read low 0.926 | locus YGR078C, strain PAC10, active compounds read low 0.903 | locus YGR135W, strain pre9, active compounds read low 0.907 | locus YGR252W, strain gcn5, active compounds read low 0.827 | locus YHR013C, strain ard1, active compounds read low 0.859 | locus YHR027C, strain rpn1, active compounds read low 0.947 | locus YHR030C, strain SLT2, active compounds read low 0.92 | locus YIL066C, strain RNR3, active compounds read low 0.939 | locus YIL073C, strain SPO22, active compounds read low 0.921 | locus YJL092W, strain hpr5, active compounds read low 0.928 | locus YJL095W, strain BCK1 (second series), active compounds read low 0.948 | locus YJL095W, strain BCK1, active compounds read low 0.888 | locus YJL115W, strain asf1, active compounds read low 0.958 | locus YJL154C, strain vps35, active compounds read low 0.952 | locus YJL164C, strain tpk1, active compounds read low 0.923 | locus YJL187C, strain SWE1 (second series), active compounds read low 0.906 | locus YJL187C, strain SWE1, active compounds read low 0.951 | locus YJR043C, strain POL32, active compounds read low 0.941 | locus YJR075W, strain HOC1, active compounds read low 0.904 | locus YKL160W, strain elf1, active compounds read low 0.913 | locus YKL190W, strain CNB1, active compounds read low 0.945 | locus YKR026C, strain gcn3, active compounds read low 0.934 | locus YKR091W, strain srl3, active compounds read low 0.965 | locus YLL001W, strain dnm1, active compounds read low 0.951 | locus YLL026W, active compounds read low 0.955 | locus YLL041C, strain sdh2, active compounds read low 0.957 | locus YLR027C, strain aat2, active compounds read low 0.957 | locus YLR039C, strain RIC1, active compounds read low 0.815 | locus YLR058C, strain SHM2, active compounds read low 0.915 | locus YLR258W, strain gsy2, active compounds read low 0.948 | locus YLR262C, strain YPT6, active compounds read low 0.861 | locus YLR268W, strain sec22, active compounds read low 0.906 | locus YLR342W, strain FKS1 (second series), active compounds read low 0.911 | locus YLR342W, strain FKS1, active compounds read low 0.916 | locus YLR357W, strain rsc2, active compounds read low 0.869 | locus YLR370C, strain arc18, active compounds read low 0.941 | locus YLR384C, strain iki3, active compounds read low 0.944 | locus YML032C, strain rad52, active compounds read low 0.908 | locus YML120C, strain ndi1, active compounds read low 0.963 | locus YMR058W, strain fet3, active compounds read low 0.916 | locus YMR125W, strain sto1, active compounds read low 0.953 | locus YMR129W, active compounds read low 0.952 | locus YMR231W, strain pep5, active compounds read low 0.969 | locus YMR263W, strain SAP30, active compounds read low 0.893 | locus YMR307W, strain GAS1, active compounds read low 0.791 | locus YNL067W, strain RPL9B, active compounds read low 0.93 | locus YNL128W, strain TEP1, active compounds read low 0.941 | locus YNL209W, strain ssb2, active compounds read low 0.971 | locus YNL233W, strain BNI4, active compounds read low 0.901 | locus YNL248C, strain rpa49, active compounds read low 0.919 | locus YNL322C, strain KRE1 (second series), active compounds read low 0.946 | locus YNR049C, strain mso1, active compounds read low 0.943 | locus YOL012C, strain htz1 1.5 | locus YOR001W, strain rrp6, active compounds read low 0.896 | locus YOR061W, strain CKA2, active compounds read low 0.912 | locus YOR070C, strain gyp1, active compounds read low 0.961 | locus YOR080W, strain dia2, active compounds read low 0.965 | locus YOR083W, strain WHI5, active compounds read low 0.928 | locus YOR106W, strain vam3, active compounds read low 0.917 | locus YOR136W, strain idh2, active compounds read low 0.938 | locus YOR184W, strain ser1, active compounds read low 0.9 | locus YOR265W, strain rbl2, active compounds read low 0.96 | locus YPL078C, strain atp4, active compounds read low 0.905 | locus YPL106C, strain sse1, active compounds read low 0.928 | locus YPL240C, strain hsp82, active compounds read low 0.95 | strain wtn01, active compounds read low 0.909
